High-throughput results deposited in PubChem by several laboratories.
Only some compounds are listed: those with a hit (about 1% of all), similar ones and a draw of the others.
NPR1 activator – GC-A (human) enzyme activation; activation, % at 10 µM; HEK293 GC-A cells, cGMP TR-FRET, EC30 ANP; 0% at EC30 ANP, 100% saturating ANP; P16066; 370,000 compounds, 0.14% hits; in the data active = activation above about 40%
Bfl-1 A1 inh – inhibitors of the anti-apoptotic protein A1, read as caspase activation; MEF A1-2A-BIM cells, Caspase-Glo 3/7 luminescence, 3 h; percent of clofoctol response, vehicle zero; caspase activation, % (test concentration not listed); 330,000 compounds, 0.066% hits; AID 2462;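 active = over half of replicate activation scores above 10%, or exactly half above 10 with the replicate mean above 10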
GC-B act – GC-B (human) receptor activation. P20594. HEK293-GC-B cells, CNP EC30, cGMP TR-FRET; 0% at EC30 CNP, 100% saturating CNP. activation, % at 10 µM. 370,000 compounds, 0.11% hits. AID 1920062;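 active = activation at 10 µM reaching about 35% in either raw or pattern-adjusted values, limit read from the data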
Target sequence (P20594 whole entry, looked up): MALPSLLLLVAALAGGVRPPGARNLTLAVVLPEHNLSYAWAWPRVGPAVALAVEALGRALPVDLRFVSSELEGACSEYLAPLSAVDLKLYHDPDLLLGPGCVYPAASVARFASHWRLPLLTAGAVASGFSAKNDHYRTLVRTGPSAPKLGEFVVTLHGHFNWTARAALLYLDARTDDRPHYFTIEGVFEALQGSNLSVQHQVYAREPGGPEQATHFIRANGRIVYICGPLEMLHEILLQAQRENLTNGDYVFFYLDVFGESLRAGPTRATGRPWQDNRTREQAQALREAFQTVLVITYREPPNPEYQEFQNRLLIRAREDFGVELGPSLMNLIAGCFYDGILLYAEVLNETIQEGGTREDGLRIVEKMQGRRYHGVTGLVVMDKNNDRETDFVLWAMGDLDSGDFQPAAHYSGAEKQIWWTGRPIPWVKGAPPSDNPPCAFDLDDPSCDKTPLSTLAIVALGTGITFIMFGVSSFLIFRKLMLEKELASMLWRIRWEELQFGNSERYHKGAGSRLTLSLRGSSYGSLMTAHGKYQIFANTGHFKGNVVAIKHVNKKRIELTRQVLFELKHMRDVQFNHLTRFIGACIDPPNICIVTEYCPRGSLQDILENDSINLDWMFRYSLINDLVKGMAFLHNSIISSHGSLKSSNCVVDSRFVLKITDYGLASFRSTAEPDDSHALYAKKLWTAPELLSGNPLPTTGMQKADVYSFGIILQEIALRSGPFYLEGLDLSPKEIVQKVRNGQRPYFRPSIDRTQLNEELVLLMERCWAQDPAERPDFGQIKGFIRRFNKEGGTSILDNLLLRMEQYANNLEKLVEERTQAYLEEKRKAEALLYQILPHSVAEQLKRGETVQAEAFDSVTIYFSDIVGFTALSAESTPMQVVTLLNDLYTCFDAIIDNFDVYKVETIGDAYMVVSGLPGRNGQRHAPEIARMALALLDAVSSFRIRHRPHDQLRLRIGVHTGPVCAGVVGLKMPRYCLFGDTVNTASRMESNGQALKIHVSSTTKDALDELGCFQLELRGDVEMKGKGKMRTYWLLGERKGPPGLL
HSV augment – increases HSV replication in cells; HSV replication augmentation in cells, fold increase; maximum fold increase; 220,000 compounds, 0.005% hits; AID 1956; in the data active = maximum fold increase above about 1.5; tested in PC3 cells
H9c2 TAG inh – reduces triacylglycerol accumulation in H9c2 cells; Nile Red lipid (TAG) fluorescence; cells loaded with 200 µM oleic acid; inhibition, % at 12.5 µM; 230,000 compounds, 0.66% hits; AID 651582;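 active = pattern-corrected inhibition of lipid staining of at least 50% with the nuclear-stain viability signal not falling by more than 50%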;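 note: 0% = DMSO wells and 100% = triacsin C control wells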
Efflux pump mplx – inhibitors of Candida antifungal efflux pumps expressed in yeast; S. cerevisiae Candida pump triplex, Nile Red efflux; inhibition, % at 10 µM; 330,000 compounds, 0.44% hits;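 active = plate passing quality check with inhibition over a set limit, or well fluorescence over plate mean plus 4 SD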;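 note: Nile Red retained in pooled yeast measured as flow cytometry median fluorescence; 0% = buffer negative control and 100% = Enniatin B positive control; higher means more Nile Red kept so more efflux inhibition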
The depositor's hits bear a star; i = inactive; ? = inconclusive; . = no result shown.

SMILES	NPR1 activator	Bfl-1 A1 inh	GC-B act	HSV augment	H9c2 TAG inh	Efflux pump mplx
COc1ccc2[nH]cc(C(=O)CN3CCCC(C)C3)c2c1 (centres undefined)	-1	0	-2	i	.	0
CC1=NNC(=O)/C1=C\c1cn(-c2ccccc2)nc1-c1ccc(F)cc1	.	.	.	i	14	.
CCOC(=O)c1ccc(NC(=O)c2nc[nH]c2C(=O)NCCNC(=O)c2[nH]cnc2C(=O)Nc2ccc(C(=O)OCC)cc2)cc1	2	-1	-3	.	135*	0
Cc1ccc2sc(NC(=O)C3CC3)nc2c1C	55*	1	0	.	.	0
Cn1cc(CC(=O)Nc2ccc(Nc3cccnc3)cc2)c2ccccc21	2	.	-8	.	.	.
CCCn1c(N)c(C(=O)CSc2nc(C)nc3sc(C)c(C)c23)c(=O)[nH]c1=O	41*	-1	-1	.	-5	0
COCCCNC(=O)C[C@H]1C[C@@]2(C(=O)OC)C(=C[C@H](C(C)C)O[C@@H]2C2CC2)N(Cc2ccco2)C1=O	-2	.	-4	.	.	.
O=C(NCc1c(F)cccc1F)C1CCCN(c2ncccn2)C1 (centres undefined)	0	.	2	.	.	.
O=C(N/N=C(\c1ccccc1)c1ccccn1)c1cccc([N+](=O)[O-])c1	.	1	.	i	55*	0
O=C(Nc1cccc(Cl)c1)c1nc[nH]c1C(=O)NCCCCNC(=O)c1[nH]cnc1C(=O)Nc1cccc(Cl)c1	-6	-1	-6	.	65*	0
CC1(C)CC2(CC(c3ccc(F)cc3)c3ccc(O)cc3O2)NC(=S)N1 (centres undefined)	8	1	-6	i	-2	0
COc1ccc(Nc2nc(Nc3ccc(OC)cc3)nc(-n3[nH]c(=O)c(C)c3C)n2)cc1	2	0	-6	i	57*	0
O=C(CSc1nc2ccc(NC(=O)CSc3nnnn3Cc3ccccc3)cc2s1)Nc1ccccc1	0	0	-3	i	-8	0
C#CCOCCOCCOCCNc1nc(N2CCN(C(=O)[C@H]([C@@H](C)CC)n3cc(CCCCN)nn3)CC2)nc(N2CCN(C(=O)[C@H](C)n3cc(CCC(=O)O)nn3)CC2)n1	3	1	53*	i	.	0
Cc1cccc(N=Nc2ccc(O)c3ncccc23)c1	3	-5	1	.	82*	-1
O=C1c2cccc3c([N+](=O)[O-])ccc(c23)C(=O)N1c1nccs1	28	-1	21	?	.	1.2*
O=C1C(=O)N(CNc2ccccn2)c2ccccc21	.	0	.	i	59*	0
Cc1nc(Nc2ccc(C(=O)O)cc2)nc(Nc2ccc(C(=O)O)cc2)c1[N+](=O)[O-]	11	0	11	i	-8	0
CC(C)CN1CN2CCc3ccccc3C2CS1(=O)=O (centres undefined)	2	.	8	.	.	.
CC(C)(C)N(Cc1ccccc1)C(=O)COC(=O)CNC(=O)c1ccco1	2	16*	-2	.	1	0
CCCC(=O)N1CCC[C@]2(CC[C@@H](CCC(=O)OCC)O2)C1	2	.	12	.	.	.
Cc1ccc(-n2c(N)c(C(=O)Nc3c(C)n(C)n(-c4ccccc4)c3=O)c3nc4ccccc4nc32)cc1C	.	0	.	?	.	0
CCN1CCN(Cc2ccc(NC(=O)c3cc(NC(=O)c4ccno4)cc(OC)c3)cc2C(F)(F)F)CC1	-8	-1	-3	i	24	0
Cc1ccc(CNc2nc(C)nc3sc4c(c23)CCC4)cc1	40*	0	45*	i	.	0
Cc1ccc2c(c1)C(=O)N1[C@H]3c4cc(C)ccc4OC[C@@H]3[C@H](c3ccccc3)[C@]1(C)C(=O)N2	-2	0	3	.	32	0
SMILES	NPR1 activator	Bfl-1 A1 inh	GC-B act	HSV augment	H9c2 TAG inh	Efflux pump mplx
CCCCc1ccc(NC(=O)CN(C)CC(=O)Nc2ccccc2Cl)cc1	0	18*	1	.	.	1
CCC(=O)OCCNc1cc(Sc2nccn2C)c2nonc2c1[N+](=O)[O-]	24	-1	12	i	69*	0
COC(=O)Cc1ccc(NC(=O)c2ccc(C(C)(C)C)cc2)cc1	-9	0	-2	i	72*	0
CCOC(=O)[C@@]12CCCC3=C1N(CCC3)C(=O)[C@H]2CC(=O)N1CCN(C(=O)c2ccco2)CC1	-3	.	0	.	.	.
COC(=O)[C@H](C(C)C)N(CCc1cn(CC2CCCCC2)nn1)S(=O)(=O)c1ccc(F)cc1Br	1	.	-3	.	.	.
O=C(NC1CCCc2c1cnn2-c1cc(F)cc(F)c1)c1ccccn1 (centres undefined)	2	0	5	.	9	5.3*
COC(=O)C1CN(CC(C)C)CCS(=O)(=O)N1Cc1ccc(OC)cc1 (centres undefined)	-3	.	-9	.	.	.
Cc1ccc(NC(=O)c2cc(N3C(=O)C=CC3=O)ccc2N2CCOCC2)cc1Cl	-9	15*	33	i	.	0
O=C(Cn1ncc(Cl)c(Cl)c1=O)N1CCN(Cc2ccccc2)CC1	8	.	3	i	64*	.
O=S1(=O)c2ccc(N3CCSCC3)cc2Oc2ccccc2CN1Cc1cn(Cc2ccccc2C(F)(F)F)nn1	4	.	3	.	.	.
CCCCC(=O)NC(c1cccc([N+](=O)[O-])c1)c1ccc2cccnc2c1O (centres undefined)	-6	.	-5	.	76*	.
COC(=O)C(C)Oc1cc(OC(C)C(=O)OC)c2c(-c3ccccc3)cc(=O)oc2c1 (centres undefined)	0	5.3*	-2	.	.	0
COCCCNC(=O)C[C@H]1C(=O)N(Cc2ccc(OC)cc2)C2=CCCCC[C@@]21C(=O)OC	-2	.	-3	.	.	.
Cc1ccc(Nc2c(-c3ccccc3)nc3cnccn23)cc1	49*	-1	33	i	-19	0
O=C(CN1C(=O)CCSc2ccccc21)Nc1ccc(Cl)cc1	1	.	-2	.	.	.
COC(=O)[C@@H]1C[C@@]2(c3ccccc3)c3ccccc3N(S(=O)(=O)c3ccccc3)[C@H]2N1C(=O)CNC/C=C(\C)CCC=C(C)C	-8	.	-4	.	.	.
CCO[C@H]1OC(C(=O)N2CCN(Cc3ccc4c(c3)OCO4)CC2)=C[C@@H](C)[C@@H]1CCCO	3	1	5	i	2	.
C(=N\Nc1nc2ccccc2[nH]1)/c1cccc2cccnc12	1	-2	-14	i	67*	0
Cc1ccc(N2C(=O)c3cccc([N+](=O)[O-])c3C2=O)cc1C	72*	0	34	i	8	0
COc1cc(OC)c2cc(C(=O)N/N=C/c3cccc(OC)c3O)[nH]c2c1	6	0	-7	i	55*	0
CCn1c(SCC(=O)Nc2cc(C)on2)nc2c([nH]c3ccccc32)c1=O	59*	1	-1	.	18	0
CSc1ccc(-c2nc3cnccn3c2Nc2ccc3c(c2)OCO3)cc1	.	0	.	i	4	0
CCOc1ccc(-c2noc(CCC(=O)NCC3CCCO3)n2)cc1OC (centres undefined)	1	1	0	.	.	0
